# Records with an inconclusive call do not appear. Entries that show only a call come without a potency. Active and inactive are the calls of the source. The call rests on the fitted dose curve; in most records, active means well fitted cell-killing curve with a large enough effect; inconclusive means small, poorly fitted or top-dose-only effect, or effect the other way; inactive means no such curve, though single readings can be large or run the other way.
# Test: Quantitative highthroughput screen to assess conditional lethalithy of SEM cells grown in RPMI1640 with unreated serum (RPMI+s) (AID 1963883); further: nearly all actives have a fitted effect of over 35% in size
# Details: SEM B-ALL cells, CellTiter-Glo viability, 48 h; series mostly up to 45.8 µM
# Description: Assay Provider: Jason Cantor Ph.D.
# Department of Biochemistry
# University of Wisconsin-Madison, Madison, WI, USA
# Chemical screening studies have identified drug sensitivities across hundreds of cancer cell lines but most putative therapeutics fail to translate. Discovery and development of drug candidates in models that more accurately reflect nutrient levels in human blood is a major challenge. Here we performed high-throughput screens in conventional versus Human Plasma-Like Medium (HPLM) to identify compounds that were "missed" when screening using the artificial culture condition. Sets of conditional anticancer compounds spanned phases of clinical development and included non-oncology drugs were assessed. […] We also traced conditional phenotypes for several chemotherapeutics to availability of HPLM-specific metabolites and confirmed others for compounds whose reported targets are encoded by nonessential genes. Our findings establish generalizable strategies for exploiting conditional lethality in HPLM to reveal therapeutic candidates and mechanisms of action in cancer cells.
# Described herein are the results of each viability screens against three cell lines: NOMO1 (an acute myeloid leukemia cell line); P12-Ichikawa (a T-cell acute lymphoblastic leukemia); and SEM (a B-cell ALL). Each assay was screened using 3 different cell culture media: homemade human plasma-Like medium with 10% dialyzed fetal bovine serum (HPLM+ds); RPMI1640 with 10% untreated FBS and 5mM glucose (RPMI+s); and RPMI1640 with 10% dialyzed fetal bovine serum and 5 mM glucose (RPMI+ds).
# PROTOCOL TABLE (as described by Inglese J, Shamu CE and Guy RK. 2007)
# SEQUENCE No. (e.g., 1, 2, 3, etc.); […] (e.g., Cells, Incubation, Reagent, etc.); VALUE and DESCRIPTION.
# 1; Cells; 5 uL; white, solid bottom 1536-well Greiner assay plate.
# 2; Compounds; 23 nL; Kalypsis pin tool (Wako USA) equipped with a 1536-well pin head to transfer to the assay plates.
# 3; Incubation; 48 hours; 37C incubation.
# 4; Reagent; 3 uL; CellTiter Glo (Promega).
# 5; Incubation; 5 min, room temperature
# 6; Detection; Luminescence, Viewlux PerkinElmer.
# NOTES (numbers refer to Sequence numbers above)
# 1. Briefly, 5 ul of cell reagent was dispensed using a Multidrop Combi Dispenser. The NOMO1 and SEM cells were plated at 500 cells/well and the P12-Ichikawa line at 1000 cells/well.
# 2. After seeding the cells, 23 nL of MIPE 4.1 library compounds (in DMSO) were added to each plate using a Kalypsys 1536 Pintool dispenser. Bortezomib at final concentration of […] and DMSO were added to each plate as positive and negative controls respectively. For each screen, MIPE 4.1 compounds were added over an eleven-point concentration range […] in 3-fold dilutions.
# 3. Each plate was covered with a stainless steel gasketed lid to prevent evaporation and incubated for 48 hour at 37C, 95% relative humidity, and 5% CO2.
# 4-5. Three microliter CellTilter-GloTM luminescent substrate mix (Promega) reagent was added to the assay plate and incubated at room temperature for 5 min.
# 6. The luminescence signal was measured using a ViewLux (PerkinElmer) multiplate reader with a 2 second exposure time per plate. Data for each compound were normalized as percent viability such that measurements for DMSO and the empty well controls in each plate were defined as 100% and 0%, respectively.
# Potency means the concentration at half of the fitted maximal effect.
row,SMILES,Potency
1,O=C(Oc1ccc([N+](=O)[O-])cc1)N1CCN(Cc2cccc(Oc3ccccc3)c2)CC1,inactive
2,O=C(O)c1nn(Cc2ccc(Cl)cc2Cl)c2ccccc12,inactive
3,COc1ccc(C(=O)c2c(C)n(CCN3CCOCC3)c3ccccc23)cc1,inactive
4,C[C@](O)(CS(=O)(=O)c1ccc(F)cc1)C(=O)Nc1ccc(C#N)c(C(F)(F)F)c1,inactive
5,CNC(=O)N1N=C(c2ccc(N)cc2)c2cc3c(cc2CC1C)OCO3 (stereo not given),8.33 µM (active)
6,C#C[C@]1(O)C=C[C@@H]2[C@@H]3CCC4=CC(=O)CC[C@@H]4[C@H]3CC[C@@]21CC,inactive
7,COC[C@@H](NC(C)=O)C(=O)NCc1ccccc1,inactive
8,C[C@]12CCC(=O)C=C1CC[C@@H]1[C@H]3CC[C@](C)(O)[C@@]3(C)CC[C@@H]12,inactive
9,CC(C)(O)C=CC(=O)[C@](C)(O)[C@H]1[C@H](O)C[C@]2(C)[C@@H]3CC=C4[C@@H](C=C(O)C(=O)C4(C)C)[C@]3(C)C(=O)C[C@@]12C,0.0469 µM (active)
10,CCOc1ccccc1-n1c(C(C)N2CCN(C(=O)COc3ccc(Cl)cc3)CC2)nc2ccccc2c1=O (stereo not given),0.417 µM (active)
11,CC(=Cc1csc(C)n1)[C@@H]1C[C@H]2O[C@@H]2CCC[C@H](C)[C@@H](O)[C@@H](C)C(=O)C(C)(C)[C@@H](O)CC(=O)O1,inactive
12,C[C@@H]1[C@H](O)[C@@H](C)C=CC=CCCC=CC=CC=CC=C[C@H](O[C@H]2O[C@@H](C)[C@H](O)[C@@H](N)[C@@H]2O)CC2O[C@](O)(C[C@@H](O)[C@H](O)CC[C@@H](O)C[C@@H](O)C[C@@H](O)CC(=O)O[C@H]1C)C[C@H](O)[C@H]2C(=O)O,inactive
13,CCOC(=O)c1c(C(C#N)=CN)c2ccc(Cl)c(Cl)c2n1C,18.7 µM (active)
14,O=C1CCC[C@@H]2[C@H]3CCCN4CCC[C@@H](CN12)[C@@H]34,inactive
15,COc1cccc2c1[C@]13CCN(CC4CC4)[C@H](C2)[C@]1(OC)CCC(=O)C3,inactive
16,O=P1(N(CCCl)CCCl)NCCCO1 (stereo not given),8.33 µM (active)
17,CC(=O)N(C)c1cccc(-c2ccnc3c(C(=O)c4cccs4)cnn23)c1,inactive
18,Cc1ccccc1-n1c(Cn2ncc3c(N)ncnc32)nc2cccc(C)c2c1=O,inactive
19,Cc1cccc(C)c1NC(=O)CN1CCCC1=O,inactive
20,CC(C)c1cccc(C(C)C)c1O,inactive

row,SMILES,Potency
1,Cc1c(N)nc([C@H](CC(N)=O)NC[C@@H](N)C(N)=O)nc1C(=O)N[C@H](C(=O)N[C@@H](C)[C@H](O)[C@@H](C)C(=O)N[C@@H](C(=O)NCCc1nc(-c2nc(C(=O)NCCC[S+](C)C)cs2)cs1)[C@@H](C)O)C(O[C@H]1O[C@H](CO)[C@H](O)[C@@H](O)[C@@H]1O[C@H]1O[C@H](CO)[C@@H](O)[C@H](OC(N)=O)[C@H]1O)c1cnc[nH]1 (stereo not given in full),3.32 µM (active)
2,CC(C)(O)C(=O)Nc1ccc([N+](=O)[O-])c(C(F)(F)F)c1,inactive
3,COC(=O)[C@@H](N)CCCN=C(N)N[N+](=O)[O-],inactive
4,C[C@]12Cc3cn[nH]c3C[C@@H]1CC[C@@H]1[C@H]2CC[C@@]2(C)[C@H]1CC[C@]2(C)O,inactive
5,C1=C2CCCN[C@H]2[C@@H]2C[C@H]1[C@@H]1CCCCN1C2,inactive
6,CCN(CC)C(=O)c1ccc(C2=CC3(CCNCC3)Oc3cccc(O)c32)cc1,inactive
7,CC(C)N(CCNC(=O)CN1CCCC1=O)C(C)C,inactive
8,C[C@@H]1CC[C@@]2(OC1)O[C@H]1C[C@H]3[C@@H]4CC=C5C[C@@H](O[C@@H]6O[C@H](CO)[C@@H](O[C@@H]7O[C@@H](C)[C@H](O)[C@@H](O)[C@@H]7O)[C@H](O)[C@@H]6O[C@@H]6O[C@@H](C)[C@H](O)[C@@H](O)[C@@H]6O)CC[C@]5(C)[C@@H]4CC[C@]3(C)[C@@H]1[C@H]2C,14.8 µM (active)
9,O=c1[nH]c2ccc(Cl)cc2c(N[C@@H]2CN3CCC2CC3)c1-c1nc2ccccc2[nH]1,0.0833 µM (active)
10,O=[N+]([O-])c1ncc[nH]1,inactive
11,CCC1(c2ccc(N)cc2)CCC(=O)NC1=O (stereo not given),inactive
12,C[C@@]12OC(=O)[C@]1([C@@H](O)[C@@H]1C=CCCC1)NC(=O)[C@H]2CCCl,0.0526 µM (active)
13,CCOC(=O)c1cncn1[C@H](C)c1ccccc1,inactive
14,COc1cc(C(=O)N2CC[C@@H](O)[C@@H](N)C2)cc2nc(-c3cc4ccccc4n3CC3CC3)n(C)c12,0.186 µM (active)
15,COC[C@H]1OC(=O)c2coc3c2[C@@]1(C)C1=C(C3=O)C2CCC(=O)[C@@]2(C)C[C@H]1OC(C)=O (stereo not given in full),inactive
16,Cc1[nH]nc2ccc(-c3cncc(OC[C@@H](N)Cc4c[nH]c5ccccc45)c3)cc12,0.59 µM (active)
17,C[C@@H]1[C@@H](CC(C[C@H]2O[C@@H]3O[C@]4(C)CC[C@@H]5[C@H](C)CC[C@@H]([C@H]2C)[C@@]35OO4)C[S+](=O)([O-])c2ccc(COC(=O)N(C)C)cc2)O[C@@H]2O[C@]3(C)CC[C@H]4[C@H](C)CC[C@@H]1[C@@]24OO3 (stereo not given in full),0.418 µM (active)
18,CC(=O)OCC1=C(C(=O)O)N2C(=O)[C@@H](N)[C@@H]2SC1,inactive
19,CC(O)(CS(=O)(=O)c1ccc(F)cc1)C(=O)Nc1ccc(C#N)c(C(F)(F)F)c1 (stereo not given),14.8 µM (active)
20,C[C@]12CC[C@@H]3[C@@H](CCC4=CC(=O)CC[C@@H]43)[C@@H]1CC[C@@H]2OC(=O)CCc1ccccc1,inactive

# Source: PubChem BioAssay (NCATS)
